Bioassay records from PubChem BioAssay.
Rows were chosen to be rich in hits. Some 1.7% of all compounds tested hit in one or more screens of this group.
aDG glyco up: activators of alpha-DG glycosylation, primary screen, uHTS, Pro5-aDG cells, AlphaScreen | activation, % at 10 µM | AID 624168, 2012 | actives 0.22% (n = 360,000) | alpha-DG glycosylation AlphaScreen (IIH6); 0% Pro5, 100% B10-LARGE cell signal;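 active = activation of at least 8% versus controls, or a plate z-score of at least 8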;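 also: Pro5 are CHO cells carrying HIG-tagged alpha-DG that lacks glycosylation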
N-glyco inh: increase of ERlucT glycosylation luciferase signal, primary screen, N-linked glycosylation inhibitor project, D54 ERlucT cells, luminescence, set 2; reporter increase, % at 12.5 µM; actives 0.23% (n = 360,000); D54 ERlucT glycosylation luciferase reporter, 24 h; percent of 100 nM tunicamycin response;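 active = mean luciferase reporter signal, scaled so untreated is 0 and the glycosylation-blocking control 100, at or above a set limit in every replicate; inconclusive = mean reaches the limit but not every replicate does; inactive = mean below the limit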;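 also: luciferase carries N-glycosylation sites so blocking glycosylation raises the light; 0% = median of neutral control wells and 100% = median of 100 nM tunicamycin wells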
ARNT-TACC3 inh: disruptors of ARNT/TACC3 protein interaction, primary screen, biochemical, AlphaScreen, single concentration. Transforming acidic coiled-coil-containing protein 3 (Homo sapiens), Q9Y6A5. AlphaScreen His-ARNT PAS-B/GST-TACC3 binding, luminescence; TACC3 fragment carries E629A point mutation. actives 0.66% (n = 390,000). inhibition, % at 9.99 µM. AID 623870, 2012;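 active = mean inhibition of replicates at least 50% and at least half of replicates each reaching 50%; inconclusive = half or more replicates reach 50% but mean below 50%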;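 also: 0% = complete ARNT plus TACC3 wells and 100% = ARNT alone without TACC3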
H9c2 protect: cardioprotection against H2O2-induced cell death, primary screen, uHTS, H9c2 cells, ATPLite luminescence | H9c2 cardiomyocytes, H2O2 injury protection, 2 h | protection from H2O2 cell death, % at 20 µM | actives 0.63% (n = 360,000) | AID 588492, 2011;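 active = compounds giving at least 50% protection of heart cells from peroxide-induced death in the single-dose screen, raw or plate-pattern-corrected value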;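 also: 0% = DMSO wells with peroxide and 100% = DMSO wells without peroxide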
Vif inh: HIV Vif self-association inhibitors, primary screen, imaging, HEK293T, single point. HEK293T cells, Vif self-association by quenched fluorescence, 24 h. inhibition, % at 7.49 µM. actives 0.35% (n = 340,000). AID 602346, 2012; in the data active = inhibition above about 50%, passing the limit was not always enough; inconclusive = no clear call, values can overlap the other calls; inactive = below about 31%
* hit, by the source's call; ? = inconclusive; . = no result shown; ! = a repeat was not active.

SMILES | aDG glyco up | N-glyco inh | ARNT-TACC3 inh | H9c2 protect | Vif inh
COc1ccc(C(=O)/C=C/c2ccccc2)c(OC)c1 | 0.6 | 9.1 | 2.4 | -9.2 | -8.5
Cc1cc(C)c(S(=O)(=O)N(C)CC(=O)N2CCCC2)c(C)c1 | 0.0 | 33.6* | . | 3.8 | 5.0
COc1ccc(OCC(=O)Nc2ccccc2C(=O)NC2CC2)cc1 | -0.1 | -2.4 | -1.7 | 7.9 | 17.4
N#CCCN(C(=O)COC(=O)CCc1nc2ccccc2c(=O)[nH]1)c1ccc(F)cc1 | -0.3 | 0.9 | 34.5 | 53.6* | -5.8
C[C@@H](NC(=O)C[C@@H]1CC[C@H]2[C@@H](COC[C@H](O)CN2C(=O)Nc2ccccc2)O1)c1ccccc1 | . | . | 4.7 | . | .
COC(=O)/C(C#N)=C/c1c(N2CCN(c3ccccc3)CC2)nc2ccccn2c1=O | -0.1 | 2.0 | 8.5 | 17.8 | 1.2
Cc1cc(N/N=C/c2ccc([N+](=O)[O-])o2)nc2ccccc12 | 8.2* | ? | 1.8 | 9.9 | -0.8
O=C(N/N=C/c1ccsc1)c1cc(-c2ccncc2)nc2ccccc12 | -0.2 | 14.9 | -31.1 | 2.0 | ?
CC(C)NC(=O)N(C)C[C@@H]1Oc2ccc(NC(=O)NC3CCCCC3)cc2C(=O)N([C@@H](C)CO)C[C@@H]1C | . | . | -3.0 | . | .
S=C(Nc1ccc2nccnc2c1)N1CCOCC1 | -0.2 | 0.9 | 45.7* | -1.8 | .
CN(CC/C=C1/c2ccccc2CSc2ccccc21)CCCO | 0.7 | 0.0 | 10.5 | -0.7 | -9.9
C[C@H](CO)N1C[C@H](C)[C@@H](CN(C)S(=O)(=O)c2ccc(F)cc2)Oc2ccc(NC(=O)Nc3ccc4c(c3)OCO4)cc2C1=O | -0.2 | -2.7 | 2.3 | 62.1* | .
CCC(=O)N(C)C[C@@H]1Oc2ncc(-c3cccc(OC)c3)cc2C(=O)N([C@H](C)CO)C[C@@H]1C | . | . | 0.0 | . | .
CCCN1C[C@H](C)[C@H](OC)CN(C)C(=O)c2ccc(NC(=O)c3ccc(F)cc3)cc2OC[C@@H]1C | . | . | -4.5 | . | .
CC(=O)Nc1ccc(/C(C)=N/Nc2nc(N3CCOCC3)nc(N3CCOCC3)n2)cc1 | 0.7 | -0.8 | 1.5 | 22.2 | 2.7
O=CNc1cc(-c2ccc(C(=O)NC3CC3)cc2)cn2c(-c3ccccc3)cnc12 | 1.1 | -6.6 | . | 72.4* | .
O=C1c2cc(O)cc(O)c2C(=O)c2c1cc(O)c([C@@H](CO)CCO)c2O | -0.4 | -0.1 | 46.1* | -0.7 | -12.0
COc1cc(S(=O)(=O)NCc2ccncc2)c(OC)cc1C | 0.3 | 0.2 | 3.5 | 0.1 | 51.0*
Cc1ncc(CO)c(/C=N/NC(=O)c2cc3c(s2)CCCC3)c1O | 0.2 | -10.3 | 61.5* | 46.3 | -5.3
C[C@@H]1CCCCO[C@H](CN(C)Cc2ccc(C(F)(F)F)cc2)[C@H](C)CN([C@@H](C)CO)C(=O)c2cc(NC(=O)Nc3ccc(C(F)(F)F)cc3)ccc2O1 | . | . | -4.5 | . | .
COc1ccc(Br)cc1C(=O)NCc1cccnc1 | 2.7 | . | 28.5 | 5.0 | .
O=C(O)CSc1cc(NS(=O)(=O)c2ccc(Br)cc2)c2ccccc2c1O | 3.4* | 14.5 | 97.2* | -17.8 | 1.2
O=C1c2ccccc2C(=O)N1CCSc1nc2ccccc2c(=O)n1CCCN1CCOCC1 | -0.2 | -3.1 | -6.1 | 22.0 | -7.3
Cc1nnc2ccc(N3CCN(C(=O)c4ccccc4)CC3)nn12 | -0.1 | 1.8 | -0.5 | 13.4 | 7.0
O=[N+]([O-])c1cc(Cl)cc(/C=N/NC(=S)Nc2ccc(S(=O)(=O)N3CCOCC3)cc2)c1O | -0.4 | 0.8 | 69.6* | 24.1 | .
SMILES | aDG glyco up | N-glyco inh | ARNT-TACC3 inh | H9c2 protect | Vif inh
COc1ccc(Nc2nc(-c3cccs3)nc3ccccc23)cc1S(=O)(=O)N1CCOCC1 | -0.3 | -6.0 | 18.4 | 67.3* | -1.3
COc1ccc(CNC(=O)C[C@H]2C[C@@H]3c4cc(NC(=O)CN(C)C)ccc4O[C@@H]3[C@@H](CO)O2)cc1 | . | . | -3.3 | . | .
C[C@@H]1CN([C@@H](C)CO)C(=O)c2cc(NC(=O)Nc3ccc4c(c3)OCO4)ccc2O[C@@H](C)CCCCO[C@@H]1CN(C)S(=O)(=O)c1ccc(Cl)cc1 | . | . | -5.0 | . | .
O=C(CNC(=O)c1cccnc1)N/N=C/c1ccc(O)cc1O | -0.2 | 1.8 | 79.7* | 5.9 | 7.8
Oc1c(Cl)cc(CN2CCCCC2)c2cccnc12 | -0.2 | -1.0 | 76.6* | -2.6 | 16.3
CC=Cc1ccc2n(c1=O)C[C@H]1[C@H](CO)[C@@H](C(=O)NCc3cccc(F)c3)[C@@H]2N1S(C)(=O)=O (mixture of isomers) | . | . | -4.8 | . | .
O=C(Nc1cccc(F)c1)N1CCCCN2[C@H](CO)[C@@H](c3ccc(-c4ccncc4)cc3)[C@@H]2C1 | . | . | -16.9 | . | .
COc1ccccc1-c1nnc(NC(=O)c2ccc(S(=O)(=O)N3CCOCC3)cc2)o1 | 0.5 | 1.2 | 46.1* | 11.1 | -3.3
CCN=c1scc(-c2ccc3c(c2)NC(=O)CO3)n1N=C1CCCC1 | 2.2 | -6.2 | 11.7 | -17.3 | 53.8*!
COc1ccc(CCNc2nc(-c3ccncc3)cs2)cc1OC | 0.2 | -0.2 | 4.3 | -6.4 | -2.1
COc1ccccc1NC(=O)c1cc(-c2ccc(OC)c(OC)c2)nc2ccccc12 | -0.1 | -1.3 | -9.4 | 57.4* | -10.8
Cc1ncc(CO)c(/C=N/NC(=S)Nc2ccc(Cl)c(Cl)c2)c1O | 0.0 | 0.1 | . | 10.0 | -10.9
Cc1ccc(-c2cc(C(=O)N/N=C/c3c(C)nn(-c4ccccc4)c3C)n[nH]2)s1 | -0.2 | 15.4 | -0.4 | 72.5* | 29.8
O=C(C[C@@H]1CC[C@H](NC(=O)Nc2ccc(C(F)(F)F)cc2)[C@@H](CO)O1)NCc1ccccn1 | . | . | -6.1 | . | .
CC1(C(=O)OCC(=O)Nc2nnc(-c3ccccc3)o2)CC1(Cl)Cl (stereo not given) | 0.1 | 1.6 | 48.8* | 17.6 | 4.2
COc1ccc(OC)c(N(CC(=O)Nc2cccnc2)S(=O)(=O)c2ccc(C)cc2)c1 | 0.1 | 20.2 | -6.6 | 19.3 | 10.3
CC(=O)c1cnc(-c2ccccc2Cl)s1 | 0.0 | -0.6 | -4.0 | -4.5 | 57.4*
C[C@@H]1CN([C@H](C)CO)C(=O)c2cc(NC(=O)Nc3ccc(F)cc3)ccc2O[C@@H]1CN(C)Cc1ccc(C(=O)O)cc1 | . | . | 6.0 | . | .
Cc1ccc(S(=O)(=O)Nc2ccc(O)c3ccccc23)c(C)c1 | 1.6 | 5.9 | 11.3 | -13.8 | -3.9
CCCCCCC(=O)N(O)C1CC(=O)N(c2ccc(C)cc2)C1=O (stereo not given) | -0.3 | 37.6* | 37.7 | -19.0 | 1.6
Oc1ccc(F)c2cccnc12 | -0.2 | 1.0 | 21.1 | 3.0 | -7.4
O=C(CN1CCCc2ccccc21)N/N=C/c1ccc(O)cc1O | 0.4 | -3.7 | 43.6 | 51.7* | 6.2
